EBV LMP1 NFkB = EBV LMP1-driven NF-kappaB luciferase reporter inhibitors, primary screen, cell-based, luminescence, single point; LMP1-induced NF-kappaB luciferase reporter cells; inhibition, % at 12.5 µM; actives 0.69% (n = 350,000); AID 504558, 2011; in the data active = inhibition above about 41%; inconclusive = no clear call, values can overlap the other calls;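 note: 0% = neutral control wells and 100% = reference inhibitor control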
Shn3 inh set2 = reduction of Shn3 3'UTR firefly luciferase signal, primary screen, Schnurri-3 inhibitor project, cell-based, Clone20 osteoblasts, set 2. Clone20 osteoblast Shn3 3'UTR firefly luciferase, 24 h. inhibition, % at 12.5 µM. actives 0.52% (n = 360,000);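 active = mean inhibition of at least 75% with every replicate also reaching 75%; inconclusive = mean inhibition at least 75% but some replicate below; inactive = mean inhibition below 75%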;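 note: 0% = median of neutral control wells and 100% = pilot-screen positive control compound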
Peg3 promoter = Peg3 promoter-driven luciferase inhibitors, primary screen, cell-based, HeLa, luciferase luminescence; HeLa PEG-Prom luciferase reporter, overnight; inhibition, % at 20 µM; actives 1.7% (n = 360,000);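 active = inhibition of at least 50% at 20 µM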
MITF TRPM1 inh = inhibitors of MITF-dependent TRPM1 promoter reporter, primary screen, cell-based, SK-MEL-5, single point, luciferase. SK-MEL-5 TRPM1 promoter luciferase, 24 h. inhibition, % at 12.5 µM. actives 0.83% (n = 330,000). AID 488899, 2010;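 active = mean inhibition across replicates of 60% or more, whatever share of single replicates reaches that level; inconclusive = some that reach 60%, reason not given; inactive = mean inhibition across replicates below 60%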
CF NFkB inh = inhibitors of PAF-induced NF-kB signaling, primary screen, cell-based, GFP fluorescence, uHTS; KKLEB NF-kB-GFP reporter, GFP fluorescence overnight; actives 0.86% (n = 360,000); inhibition, % at 5 µM;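 active = at least 50% inhibition at 5 µM, scaled per plate between neutral and stimulator controls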;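 note: PAF is a Pseudomonas aeruginosa culture filtrate used as stimulus; plate controls were PAF-stimulated DMSO wells for no effect and unstimulated DMSO wells for full effect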
KKLEB tox = cytotoxicity in KKLEB CF airway cells, primary screen, cytotoxicity control for CF NF-kB inhibitor project, cell-based, uHTS, fluorescence assay plates; actives 0.36% (n = 360,000); activity change (cytotoxicity), % at 5 µM; KKLEB CF airway cells viability, ATPlite luminescence, overnight; stronger effect = lower value; cells stimulated with P. aeruginosa culture filtrate;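 active = corrected activity change at or below -50% at 5 µM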
Numbers without * were called inactive. This is a sample that favours compounds with a hit; in the whole collection about 2.9% have one here.

Results for CC1(C(=O)Nc2ccc(F)c(Cl)c2)Cc2c(-c3ccc(C(N)=O)cc3)ccnc2O1 (stereo not drawn) ?
Shn3 inh set2: 20; Peg3 promoter: 22; CF NFkB inh: -8; KKLEB tox: 0

Results for COc1cccc(C(C)(O)c2nc(-c3ccc4c(c3)OCO4)cs2)c1 (stereo not drawn) ?
Shn3 inh set2: -4; Peg3 promoter: -34; CF NFkB inh: -22; KKLEB tox: 11

What do the screens show for `C=CCN1CCN(C(CC(C)C)c2nnnn2CCOC)CC1` (stereo not drawn)?
EBV LMP1 NFkB: 49*; Shn3 inh set2: 2; Peg3 promoter: 2; MITF TRPM1 inh: 2; CF NFkB inh: 9; KKLEB tox: -3

Results for O=C(CCl)Nc1cccc(S(=O)(=O)N2CCCCCC2)c1 ?
EBV LMP1 NFkB: -36; Shn3 inh set2: -7; Peg3 promoter: 73*; MITF TRPM1 inh: 75*; CF NFkB inh: 0; KKLEB tox: -41

Results for CCOc1cccc(CNc2nnnn2C)c1 ?
EBV LMP1 NFkB: 79*; Shn3 inh set2: 19; Peg3 promoter: -5; MITF TRPM1 inh: 5; CF NFkB inh: 2; KKLEB tox: 3

Results for CCCC(=O)NCCCc1nc2ccccc2[nH]1 ?
EBV LMP1 NFkB: 87*; Shn3 inh set2: -23; Peg3 promoter: 10; MITF TRPM1 inh: 9; CF NFkB inh: -10; KKLEB tox: 24

How did CCc1ccc(OCC(=O)NC(NC(=S)Nc2ccccc2C)C(Cl)(Cl)Cl)cc1 (stereo not drawn) do in these assays?
EBV LMP1 NFkB: 8; Shn3 inh set2: 60; Peg3 promoter: 61*; MITF TRPM1 inh: 15; CF NFkB inh: 15; KKLEB tox: 6

How did Cc1ccc(S(=O)(=O)Nc2ccccc2-c2ccccc2NS(=O)(=O)c2ccc(C)cc2)cc1 do in these assays?
EBV LMP1 NFkB: 6; Shn3 inh set2: -4; Peg3 promoter: 33; MITF TRPM1 inh: 7; CF NFkB inh: 31; KKLEB tox: 14

What do the screens show for `COc1cccc(CNC[C@H]2O[C@@H](n3ccc(N)nc3=O)[C@H](O)[C@@H]2O)c1OCc1ccc(F)cc1Cl`?
EBV LMP1 NFkB: 9; Shn3 inh set2: -2; Peg3 promoter: 20; CF NFkB inh: 29; KKLEB tox: -18

Results for CCc1ccc(-c2nc(CN3CCC(C(=O)NCCN(CC)c4ccccc4)CC3)c(C)o2)cc1 ?
EBV LMP1 NFkB: -64; Shn3 inh set2: 60; Peg3 promoter: 108*; MITF TRPM1 inh: 67*; CF NFkB inh: 1; KKLEB tox: -9

What do the screens show for `Nc1nc(N)c2cc(S(=O)(=O)c3cccc(C(F)(F)F)c3)ccc2n1`?
EBV LMP1 NFkB: 2; Shn3 inh set2: 85*; Peg3 promoter: 22; CF NFkB inh: 27; KKLEB tox: -19

What do the screens show for `COc1ccc(CCNC(=O)c2ccccc2NC(=O)CN2CCN(c3ccccc3O)CC2)cc1`?
EBV LMP1 NFkB: 9; Shn3 inh set2: 1; Peg3 promoter: 52*; MITF TRPM1 inh: 2; CF NFkB inh: -7; KKLEB tox: 1

Results for CCCS(=O)(=O)NC(=O)C1(C)CCN(C(=O)c2ccc(OC)c(F)c2)C1 (stereo not drawn) ?
Shn3 inh set2: 0; Peg3 promoter: -15; CF NFkB inh: 18; KKLEB tox: -16

Results for Cc1nc2sc(-c3ccccc3)cc2c(=O)n1N ?
EBV LMP1 NFkB: 62*; Peg3 promoter: 58*; MITF TRPM1 inh: 45; CF NFkB inh: -38; KKLEB tox: -11

How did O=C1/C(=C/c2ccccn2)COc2ccccc21 do in these assays?
EBV LMP1 NFkB: 14; Shn3 inh set2: 10; Peg3 promoter: -2; MITF TRPM1 inh: -5; CF NFkB inh: -37; KKLEB tox: 16

Results for Cn1nc(C(C)(C)C)cc1C(=O)N1CCCCC1c1cc(C(=O)Nc2ccc(F)c(Cl)c2)no1 (stereo not drawn) ?
Shn3 inh set2: 86*; Peg3 promoter: 25; CF NFkB inh: -22; KKLEB tox: 4

What do the screens show for `COC(=O)c1c(NC(=O)C(Cl)Cl)sc2c1C(C(=O)OC)CC2` (stereo not drawn)?
EBV LMP1 NFkB: -27; Shn3 inh set2: -7; Peg3 promoter: 81*; MITF TRPM1 inh: inconclusive; CF NFkB inh: -6; KKLEB tox: 1

How did Cc1cc(C)nc(SCc2ccc(C(=O)N/N=C/c3cccc(O)c3O)cc2)n1 do in these assays?
EBV LMP1 NFkB: 52*; Shn3 inh set2: 84; Peg3 promoter: 48; MITF TRPM1 inh: 42; CF NFkB inh: 45; KKLEB tox: -24

What do the screens show for `N#CC1(C(N)=O)OC12CCS(=O)(=O)c1ccccc12` (stereo not drawn)?
EBV LMP1 NFkB: 4; Shn3 inh set2: 14; Peg3 promoter: 3; MITF TRPM1 inh: 2; CF NFkB inh: 18; KKLEB tox: -8

What do the screens show for `CC(C)Oc1ccc(C(=O)Nc2nnc(SCC(=O)N3CCOCC3)s2)cc1`?
EBV LMP1 NFkB: 70*; Shn3 inh set2: 35; Peg3 promoter: 38; MITF TRPM1 inh: 51; CF NFkB inh: 12; KKLEB tox: -74*

What do the screens show for `C=C1[C@@H](O)[C@H](Cc2ccccc2)N(Cc2ccccc2Br)S1(=O)=O`?
EBV LMP1 NFkB: -12; Shn3 inh set2: 12; Peg3 promoter: 97*; MITF TRPM1 inh: 5; CF NFkB inh: 85*; KKLEB tox: -93*

What do the screens show for `O=C(Cc1ccc(NC(=O)C2CCN(C(=O)C3CCCCC3)CC2)cc1)Nc1cccc(C(=O)N2CCCCC2)c1`?
EBV LMP1 NFkB: 2; Shn3 inh set2: 13; Peg3 promoter: -7; MITF TRPM1 inh: -7; CF NFkB inh: -6; KKLEB tox: 34

Results for Cc1cc(C)c(C(O)c2ncc(-c3ccccc3F)[nH]2)c(C)c1 (stereo not drawn) ?
Shn3 inh set2: 10; Peg3 promoter: 1; CF NFkB inh: -10; KKLEB tox: 1

What do the screens show for `O=[N+]([O-])c1cccc(SSc2cccc([N+](=O)[O-])c2)c1`?
EBV LMP1 NFkB: 2; Shn3 inh set2: 37; Peg3 promoter: 15; MITF TRPM1 inh: 10; CF NFkB inh: 0; KKLEB tox: -1

How did O=C(Nc1ccccc1)Nc1nnc([C@H]2C[C@H](O)[C@@H](CO)O2)s1 do in these assays?
Shn3 inh set2: -18; Peg3 promoter: -15; CF NFkB inh: 9; KKLEB tox: 6

Screening data from PubChem.
